The results in this text go back to PubChem BioAssay (NCATS).

Where “and” joins values, the source holds several entries; their conditions need not be identical. Equal values may be shown once. Records with an inconclusive call do not appear. Calls of active or inactive are those of the source.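 The calls were made as follows, unless noted: active = compounds whose dose series gives a full or clear partial fitted curve of increased nuclear translocation; inconclusive = weak partial curve or effect only at the top dose; inactive = no dose-dependent translocation response.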

Tested on in the first experiment: not listed separately
Kind of experiment: Stat Signaling Pathway (AID 446; active = well fitted curve in either direction with a large enough effect, not every such curve was filed as active;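 also: ME-180 cervical cancer cells given 40 pM IL-6 alongside compound; SIE-controlled beta-lactamase reporter measured as 460/530 nm FRET emission ratio; % is scaled to controls: 0 for no effect and ±100 for the full control effect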). The note with it: ME-180 (cervical carcinoma) SIE beta-lactamase reporter, IL-6 stimulated, 5 h; at 38 µM (top of the series) unless noted. Summed up: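 Compound effects on IL-6-induced STAT reporter activity were measured in ME-180 cells. After overnight culture, cells were co-treated with 40 pM IL-6 for 5 hrs before beta-lactamase substrate loading at room temperature.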
In the case of `CCn1c(=O)[nH]c2cc(Cl)c(Cl)cc21`, the activity, negative = inhibition is -18.6% (inactive).
On the same count and under the same terms, with `CCSC(=N)N` the figure was 9.06% (inactive).
Still for that read-out and setting: with `CCN1C(=O)C=CC1=O` the figure was -6.29% (inactive).
On the same count and under the same terms, with `O=C(O)/C(=C/c1c(C(=O)O)[nH]c2cc(Cl)cc(Cl)c12)c1ccccc1` the figure was 10.5% (inactive).
`CC(=O)NCCc1c[nH]c2ccc(O)cc12`: the activity, negative = inhibition was -51.8% (inactive).
Still for that read-out and setting: with `[Li+]` the figure was -7.38% (inactive).
Same read-out and setting: the value for `O=c1[nH]ccc2c(O)cccc12` was -2.82% (inactive); that for `COc1ccc(-c2ccc(N)[n+](CCCC(=O)O)n2)cc1` was 5.04% [at 17.2 µM] (inactive); that for `Cn1cc(C(=O)OCC2CCN(CCNS(C)(=O)=O)CC2)c2ccccc21` was -18.9% (inactive).
The same measure, in the same setting: with `NC(N)=NC(N)=Nc1cccc(Cl)c1` the figure was 15.9% (inactive).
Take `C[C@H](NC(=O)/C(C#N)=C/c1ccc(O)c(O)c1)c1ccccc1`: the activity, negative = inhibition is -15.4% (inactive).
Still for that read-out and setting: the value for `Nc1nc2ccc(Cl)cc2c2nc(-c3ccco3)nn12` was 3.22% (inactive).
The same measure, in the same setting: the value for `CC(=O)N[C@@H](Cc1c[nH]c2ccccc12)C(=O)OCc1cc(C(F)(F)F)cc(C(F)(F)F)c1` was 1.93% (inactive).
Same read-out and setting: the value for `NOCC(=O)O` was 4.25% (inactive).
With `Nn1nnc2ccccc21`, the activity, negative = inhibition was 9.14% (inactive).
Same read-out and setting: with `O=C(N[C@@H](Cc1ccccc1)C(=O)CCl)OCc1ccccc1` the figure was -59.3% (active).

For the next experiment, the target named is Glucocorticoid receptor (Homo sapiens) (UniProt P04150). The experiment can be described thus: GR-GFP Redistribution (AID 450). Also: potency is read from the fitted curve at half-maximal effect. As to conditions: U2OS GR-GFP nuclear translocation, laser cytometry, 2 h.
Sequence of Glucocorticoid receptor (Homo sapiens) (P04150 whole entry, looked up): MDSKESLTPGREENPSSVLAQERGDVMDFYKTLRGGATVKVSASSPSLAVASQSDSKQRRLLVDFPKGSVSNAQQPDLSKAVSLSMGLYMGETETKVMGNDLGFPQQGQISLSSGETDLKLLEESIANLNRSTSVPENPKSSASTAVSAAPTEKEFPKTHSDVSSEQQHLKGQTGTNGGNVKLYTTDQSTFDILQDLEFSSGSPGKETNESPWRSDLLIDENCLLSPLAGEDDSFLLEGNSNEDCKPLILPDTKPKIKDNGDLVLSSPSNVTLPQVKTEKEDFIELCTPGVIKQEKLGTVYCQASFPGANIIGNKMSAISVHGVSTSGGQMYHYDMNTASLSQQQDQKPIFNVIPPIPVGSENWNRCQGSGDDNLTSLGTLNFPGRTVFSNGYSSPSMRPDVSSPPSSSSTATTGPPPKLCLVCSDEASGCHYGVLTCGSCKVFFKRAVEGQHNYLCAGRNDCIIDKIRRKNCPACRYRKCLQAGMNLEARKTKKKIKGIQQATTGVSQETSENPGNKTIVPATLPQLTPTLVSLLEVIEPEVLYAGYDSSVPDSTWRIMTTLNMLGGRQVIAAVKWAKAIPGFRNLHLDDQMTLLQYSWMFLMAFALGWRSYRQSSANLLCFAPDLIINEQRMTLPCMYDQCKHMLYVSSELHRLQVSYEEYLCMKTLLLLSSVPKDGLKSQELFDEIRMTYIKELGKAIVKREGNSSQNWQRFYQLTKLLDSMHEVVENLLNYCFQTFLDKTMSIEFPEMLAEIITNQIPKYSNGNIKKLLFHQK
Turning to `O=C(O)C1=CC(=C(c2ccc(O)c(C(=O)O)c2)c2ccc(O)c(C(=O)O)c2)C=CC1=O`, the Potency was > 46 µM (inactive).
As to `C=CCn1c(=O)c2c(nc(-c3ccc(S(=O)(=O)O)cc3)n2C)n(C)c1=O`, the Potency is > 46 µM (inactive).
The same measure, in the same setting: with `O=C1Nc2ccc(I)cc2/C1=C/c1cc(Br)c(O)c(Br)c1` the figure was > 46 µM (inactive); with `CCn1c(=O)[nH]c2cc(Cl)c(Cl)cc21`, > 46 µM (inactive).
For the compound `NC(=O)CNCCC(c1ccccc1)c1ccccc1`, the Potency was > 46 µM (inactive).
Same read-out and setting: with `Fc1ccc(CN(C2=NCCN2)c2c(Cl)cccc2Cl)cc1` the figure was > 46 µM (inactive).
The same measure, in the same setting: the value for `CCSC(=N)N` was > 46 µM (inactive); that for `O=c1[nH]c(=O)c2nc3ccccc3nc2[nH]1` was > 46 µM (inactive).
With `CCN1C(=O)C=CC1=O`, the Potency was > 46 µM (inactive).
As to `CC(C)(C)c1cc(/C=C(\C#N)C(N)=S)cc(C(C)(C)C)c1O`, the Potency was > 46 µM (inactive).
The same measure, in the same setting: the value for `COc1cc(/C=C(\C#N)C(=O)c2ccc(O)c(O)c2)cc(I)c1O` was > 46 µM (inactive); that for `OC1(c2ccc(Cl)cc2)CCN(Cc2c[nH]c3ccccc23)CC1` was > 46 µM (inactive).
Same read-out and setting: with `O=C(O)/C(=C/c1c(C(=O)O)[nH]c2cc(Cl)cc(Cl)c12)c1ccccc1` the figure was > 46 µM (inactive).
Still for that read-out and setting: with `CC(=O)NCCc1c[nH]c2ccc(O)cc12` the figure was > 46 µM (inactive); with `[Li+]`, > 46 µM (inactive).
In the case of `O=c1[nH]ccc2c(O)cccc12`, the Potency was > 46 µM (inactive).
`COc1ccc(-c2ccc(N)[n+](CCCC(=O)O)n2)cc1`: the Potency was > 46 µM (inactive) and > 20.6 µM (inactive).
As to `Nc1ccc(N2C(=O)c3ccccc3C2=O)c(Cl)c1`, the Potency is > 46 µM (inactive).
On to `COc1cc2c(CCNC(C)=O)c[nH]c2cc1O`, for which the Potency is > 46 µM (inactive).
On to `N#Cc1cc2nc(O)c(O)nc2cc1[N+](=O)[O-]`, for which the Potency is > 46 µM (inactive).
Still for that read-out and setting: the value for `c1ccc2nc(C3=NCCN3)ccc2c1` was > 46 µM (inactive); that for `CNCCNS(=O)(=O)c1cccc2cnccc12` was > 46 µM (inactive); that for `Cn1cc(C(=O)OCC2CCN(CCNS(C)(=O)=O)CC2)c2ccccc21` was > 46 µM (inactive).
Same read-out and setting: with `NC(N)=NC(N)=Nc1cccc(Cl)c1` the figure was > 46 µM (inactive); with `C[C@H](NC(=O)/C(C#N)=C/c1ccc(O)c(O)c1)c1ccccc1`, > 46 µM (inactive); with `CN[C@H](CC(=O)O)C(=O)O`, > 46 µM (inactive).
The same measure, in the same setting: the value for `Nc1nc2ccc(Cl)cc2c2nc(-c3ccco3)nn12` was > 46 µM (inactive).
Turning to `NC(N)=[N+]1CCc2ccccc2C1`, the Potency is > 46 µM (inactive).
Take `CC(=O)N[C@@H](Cc1c[nH]c2ccccc12)C(=O)OCc1cc(C(F)(F)F)cc(C(F)(F)F)c1`: the Potency was > 46 µM (inactive).
The same measure, in the same setting: with `NOCC(=O)O` the figure was > 46 µM (inactive); with `Nn1nnc2ccccc21`, > 46 µM (inactive); with `O=C(N[C@@H](Cc1ccccc1)C(=O)CCl)OCc1ccccc1`, > 46 µM (inactive).
For the compound `CC[C@H](NC(=O)c1c(C)c(-c2ccccc2)nc2ccccc12)c1ccccc1`, the Potency is > 46 µM (inactive).

For the next experiment the target is unchanged. The experiment can be described thus: GR-EFC Redistribution (AID 451; calls by dose curve; also: potency is read from the fitted curve at half-maximal effect). The note with it: CHO-K1 GR-EFC translocation, beta-gal luminescence, 2 h. Summed up:
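CHO-K1 cells stably expressing nuclear-localized β-gal enzyme acceptor and GR fused C-terminally to the enzyme donor fragment; ligand-driven nuclear translocation restores β-gal by complementation. Compounds titrated up to 46 uM final, 2 h at 37 °C; luminescence read.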
For the compound `O=C(O)C1=CC(=C(c2ccc(O)c(C(=O)O)c2)c2ccc(O)c(C(=O)O)c2)C=CC1=O`, the Potency was > 46 µM (inactive).
On the same count and under the same terms, the value for `C=CCn1c(=O)c2c(nc(-c3ccc(S(=O)(=O)O)cc3)n2C)n(C)c1=O` was > 46 µM (inactive); that for `O=c1[nH]c(=O)c2nc3ccccc3nc2[nH]1` was > 46 µM (inactive); that for `CC(C)(C)c1cc(/C=C(\C#N)C(N)=S)cc(C(C)(C)C)c1O` was > 46 µM (inactive).
The same measure, in the same setting: the value for `COc1cc(/C=C(\C#N)C(=O)c2ccc(O)c(O)c2)cc(I)c1O` was > 46 µM (inactive); that for `OC1(c2ccc(Cl)cc2)CCN(Cc2c[nH]c3ccccc23)CC1` was > 46 µM (inactive).
In the case of `O=C(O)/C(=C/c1c(C(=O)O)[nH]c2cc(Cl)cc(Cl)c12)c1ccccc1`, the Potency is > 46 µM (inactive).
Same read-out and setting: with `[Li+]` the figure was > 46 µM (inactive); with `O=c1[nH]ccc2c(O)cccc12`, > 46 µM (inactive); with `COc1cc2c(CCNC(C)=O)c[nH]c2cc1O`, > 46 µM (inactive).
Turning to `N#Cc1cc2nc(O)c(O)nc2cc1[N+](=O)[O-]`, the Potency was > 46 µM (inactive).
Still for that read-out and setting: with `CNCCNS(=O)(=O)c1cccc2cnccc12` the figure was > 46 µM (inactive); with `NC(N)=NC(N)=Nc1cccc(Cl)c1`, > 46 µM (inactive); with `C[C@H](NC(=O)/C(C#N)=C/c1ccc(O)c(O)c1)c1ccccc1`, > 46 µM (inactive).
`Nc1nc2ccc(Cl)cc2c2nc(-c3ccco3)nn12`: the Potency is > 46 µM (inactive).
In the case of `CC(=O)N[C@@H](Cc1c[nH]c2ccccc12)C(=O)OCc1cc(C(F)(F)F)cc(C(F)(F)F)c1`, the Potency was > 46 µM (inactive).
The same measure, in the same setting: with `NOCC(=O)O` the figure was > 46 µM (inactive).
Same read-out and setting: with `Nn1nnc2ccccc21` the figure was > 46 µM (inactive).
On the same count and under the same terms, with `O=C(N[C@@H](Cc1ccccc1)C(=O)CCl)OCc1ccccc1` the figure was > 46 µM (inactive).
As to `CC[C@H](NC(=O)c1c(C)c(-c2ccccc2)nc2ccccc12)c1ccccc1`, the Potency is > 46 µM (inactive).
